Bioassay records as filed in PubChem.
SARS PLP yeast = qHTS of Yeast-based Assay for SARS-CoV PLP | S. cerevisiae expressing SARS-CoV PLpro, growth rescue | Potency, µM (highest dose often 32.9 µM), for inactives: at the top dose activity, positive = growth rescue, most hits filed as activators | 330,000 compounds, 0.19% hits | AID 485353, 2010; calls by dose curve; note: potency is the fitted concentration of half-maximal effect; 0% is about no effect; nearly all actives have a fitted effect of over 55% in size
NS1 function inh = qHTS Assay for Inhibitors of Influenza NS1 Protein Function; AID 2326, 2010; Potency, µM (titrated, usually from 46.1 µM), for inactives: at the highest dose activity, positive = more growth; 270,000 compounds, 0.4% hits; calls by dose curve; note: potency is the fitted concentration of half-maximal effect; actives are rising curves; nearly all actives have a fitted effect of over 50% in size
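Growth recovery, yeast-based: influenza A NS1 expressed in S. cerevisiae causes slow growth, and suppressors are detected by OD600. The parent strain without NS1 is used as positive control.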
AmpC inh no detg = qHTS Inhibitors of AmpC Beta-Lactamase (assay without detergent); P00811; AmpC nitrocefin hydrolysis, absorbance 480 nm, 0.0001% Triton; Potency, µM (highest dose often 57.1 µM), without a hit: at the top dose activity change, negative = inhibition, actives largely listed as inhibitors; 330,000 compounds, 0.52% hits; AID 485341, 2010;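 note: potency is the fitted concentration of half-maximal effect; plate controls were no compound for no effect and no enzyme for full effect; nearly all actives have a fitted effect of over 20% in size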
Target sequence (P00811 whole entry, looked up): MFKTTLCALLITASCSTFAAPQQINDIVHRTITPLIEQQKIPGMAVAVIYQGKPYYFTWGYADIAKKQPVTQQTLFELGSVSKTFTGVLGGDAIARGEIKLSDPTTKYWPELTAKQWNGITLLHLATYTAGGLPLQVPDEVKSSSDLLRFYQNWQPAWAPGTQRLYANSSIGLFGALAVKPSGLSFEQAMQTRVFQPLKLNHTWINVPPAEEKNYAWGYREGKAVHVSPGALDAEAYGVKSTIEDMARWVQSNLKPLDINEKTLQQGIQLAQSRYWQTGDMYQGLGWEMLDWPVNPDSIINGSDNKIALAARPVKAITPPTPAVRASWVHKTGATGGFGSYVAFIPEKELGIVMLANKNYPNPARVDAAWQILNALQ
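20 mM phosphate pH 7.0 + 0.01% (detergent screen) or 0.0001% Triton X-100; 5.3 nM AmpC reagent; cpd preinc 15 min RT; nitrocefin (800 uM stock) to start; A480 q20 s × 4 min; Activity was normalised to no-enzyme and no-compound control wells.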
AMA1 RON2 block = qHTS for Inhibitors of AMA1-RON; Towards Development of Antimalarial Drug Lead: Primary Screen; Plasmodium falciparum AMA1 (3D7) - RON2 peptide interaction; AlphaScreen AMA1-biotinylated RON2 peptide binding; Potency, µM (doses to about 58.2 µM), inactives show at the highest dose activity change, negative = inhibition, usual class: inhibitors; 360,000 compounds, 0.2% hits; AID 720542, 2013;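 note: potency is the fitted concentration of half-maximal effect; 0% = vehicle wells and -100% = peptide control; nearly all actives have a fitted effect of over 45% in size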
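AMA1 (3D7) with his tag at 25 nM final met compounds first, then biotinylated RON2 peptide at 25 nM; detection used donor plus acceptor beads, 10 µg/mL apiece, read by AlphaScreen after 30 min at room temperature.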
AmpC inh detg = qHTS Inhibitors of AmpC Beta-Lactamase (assay with detergent); AID 485294, 2010; Potency, µM (doses to about 114 µM), without a hit: at the highest dose activity change, negative = inhibition, hits mostly inhibitors; 370,000 compounds, 0.041% hits; AmpC hydrolysis of nitrocefin, absorbance 480 nm, 0.01% Triton;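 note: potency is the fitted concentration of half-maximal effect; 0% = no-compound wells and -100% = no-enzyme wells; nearly all actives have a fitted effect of over 25% in size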
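AmpC (5.3 nM in the dispensed reagent) in 20 mM phosphate pH 7.0 with 0.01% (detergent screen) or 0.0001% Triton X-100 was preincubated with compounds for 15 min at room temperature. Nitrocefin was then added from an 800 uM solution, and hydrolysis was followed at 480 nm.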
NS1 inh valid = Assay for Inhibitors of Influenza NS1 Protein Function: Hit Validation. shares compounds with NS1 function inh. influenza NS1 function cell assay, 15-point titration. activity change, negative = inhibition, % at 32.9 µM. 1,400 tested, under 10 active. AID 492980, 2010; calls by dose curve; note: 0% is about no effect
Flu PR8 replic = Assay for Inhibitors of Influenza NS1 Protein Function: Influenza virus replication assay in MDCK cells infected with virus A/PR/8/34 | MDCK infected influenza A/PR/8/34, virus titer TCID50; active compounds read low | 95 compounds, 30% hits | virus titer (log TCID50), log10 TCID50 at 5 µM | shares compounds with NS1 function inh; call rule not given here
Numbers without * were called inactive; ? = inconclusive; . = no result given; [ ] = remark or other dose. Most compounds without a hit are left out; they make up all but 0.99% or so of the library. Unless noted, calls come from the whole dose curve; as a rule, active = well fitted curve in the direction sought with a large enough effect; inconclusive = small, poorly fitted or top-dose-only effect, or another doubt; inactive = no such curve, though single readings can be large; an effect the other way counts as inactive or inconclusive.

SMILES | SARS PLP yeast | NS1 function inh | AmpC inh no detg | AMA1 RON2 block | AmpC inh detg | NS1 inh valid | others
Nc1c(/C=C2/C=CC(=O)C(O)=C2)c(=O)nc2sc(CC(=O)N3CCCCC3)nn12 | 11µM* | 14µM* | -38% | 6% | 11% | -11
Cn1c(SCC(=O)c2ccc3c(c2)Cc2ccccc2-3)nnc1-c1cccc(N)c1 | -28% | ? | 115% | 2% | 4% | 34
CCOC(=O)CSc1nc2ccc(N3CCOCC3)cc2c(=O)n1Cc1ccc2c(c1)OCO2 | -2% | ? | 0% | . | -2% | -26
CCC(C(=O)NCCc1ccccc1)n1nc(C)c2sc3ccccc3c2c1=O (stereo not given) | . | . | . | . | 14% | .
c1ccc(C(c2nnnn2Cc2ccco2)N2CCN(c3nc4ccccc4s3)CC2)cc1 (stereo not given) | 13% | 13µM* | 8% | -1% | 4% | -19
Cc1ccc(C2(C)NC(=O)N(CC(=O)NCCC3=CCCCC3)C2=O)cc1 (stereo not given) | 9% | 11µM* | 14% | -15% | 3% | 14
O=C(Nc1ccc(F)c(Cl)c1)N1CCC(CN2CCOCC2)CC1 | . | . | . | . | 15% | .
CC1(C)Cc2c(C#N)c(N3CCN(C(=O)c4ccco4)CC3)nc(-c3ccco3)c2CS1 | 22% | 7.9µM* | 57% | ? | 4% | -37
CN(Cc1c(O)ccc2c1oc(=O)c1ccccc12)C1CCCCC1 | -1% | 6% | -24% | 21µM* | -4% | .
Cc1ccccc1S(=O)(=O)Cc1ccc(C(=O)NCCCN2CCCC2)o1 | -2% | -1% | 54% | -3% | ? | .
Cc1ccc(NC(=O)CSc2nc(O)cc(=O)n2C)cc1 | -1% | 11µM* | -33% | 11% | ? | ?
CCOC(=O)CSc1nc2ccccc2c(=O)n1C1CCCC1 | -9% | -63% | -4% | 5% | -10% | .
C/C(CC(=O)N(C(C)C)C(C)C)=N\NC(=O)COc1ccc(Cl)cc1Cl | 2% | . | -6% | 85% | 2% | .
COc1cc(NS(=O)(=O)c2ccc(NC(=O)COc3ccccc3Cl)cc2)nc(OC)n1 | 8% | 14µM* | -39% | 24% | -6% | -2
Cc1c(C(=O)OCC(C)C)[nH]c2c1C(=O)CC(c1ccco1)C2 (stereo not given) | 16% | -18% | -22% | 12% | -9% | .
COc1ccccc1C(=O)N(Cc1sccc1C)C1CCS(=O)(=O)C1 (stereo not given) | -10% | 3.2µM* | -4% | -8% | -11% | 3
O=C(NCc1cc(C(F)(F)F)cc(C(F)(F)F)c1)C12CN(Cc3ccccc3)CC1C(c1cccc([N+](=O)[O-])c1)=NO2 (stereo not given) | -2% | 22µM* | -9% | -3% | -1% | -18 | Flu PR8 replic=7.3*
Cc1ccc(/C=C/c2onc(C)c2S(=O)(=O)N2CCC(C(=O)NCc3ccc(C)o3)CC2)cc1 | . | . | . | . | -4% | .
O=C1c2ccccc2NC(c2ccc(-c3ccc(F)cc3)o2)N1O (stereo not given) | 8% | . | -27% | . | 2% | .
CC(C)C[C@H](NC(=O)c1[nH]cnc1C(=O)N[C@@H](C)C(=O)OCc1ccccc1)C(=O)OC(C)(C)C | -2% | 13µM* | 52% | 129% | 7% | -28
CCc1ccc(Nc2nnc(SCC(=O)Nc3cccc(S(=O)(=O)NC4=NCCCCC4)c3)s2)cc1 | -5% | 11µM* | -9% | 7% | ? | 12
O=C(c1ccccc1Cl)N1CCCCC1CCN1CCOCC1 (stereo not given) | . | . | . | . | 20% | .
CC(C)c1ccc(-c2nnc3n(CCc4ccccc4)c(=O)c4ccccc4n23)cc1 | . | . | . | . | 23% | .
Cc1cc(NC(=O)c2ccccc2)ncc1NC(=O)c1ccco1 | -25% | ? | -3% | -11% | -1% | -23
O=C1NN(c2ccc(Br)cc2)C(=O)/C1=C\c1ccc(O)cc1O | -5% | 4µM* | ? | -2% | -12% | -14
SMILES | SARS PLP yeast | NS1 function inh | AmpC inh no detg | AMA1 RON2 block | AmpC inh detg | NS1 inh valid | others
CCOCCCn1c(SCC(=O)OCC)nc2c(sc3ccccc32)c1=O | . | . | . | . | 3% | .
COc1ccc(-c2nnc(SC(C(=O)c3c[nH]c4ccccc34)c3ccccc3)n2N)cc1OC (stereo not given) | 11% | 20µM* | 93% | -15% | -17% | ?
COc1ccccc1NC(=O)C1CCN(S(C)(=O)=O)CC1 | -2% | 13% | -24% | 14% | -10% | .
COc1ccc(OC)c(S(=O)(=O)N2CCN(c3c(C)cccc3C)CC2)c1 | -8% | -44% | 40µM* | -7% | ? | .
CN1C(=O)/C(=C2/C=Cc3ccccc3N2CCCS(=O)(=O)O)SC1=S | -9% | -4% | -16% | 2% | ? | .
CCOC(=O)C1=C(C)N=C2SC(C)C(=O)N2C1c1ccccc1 (stereo not given) | 1% | 7% | 5% | 2% | -2% | .
COc1ccc(-c2cn[nH]c2N)c(OC)c1 | -7% | 8.9µM* | 79% | -8% | -6% | 1
Cc1ccc(-c2cn3c(n2)sc2cc(C(=O)NC(C)C45CC6CC(CC(C6)C4)C5)ccc23)cc1 (stereo not given) | . | . | . | . | -1% | .
Cc1nc2ccn(Cc3cccs3)c(=O)c2cc1C(=O)Nc1ccccc1 | . | . | . | . | -3% | .
CCc1ccc(NC(=O)c2sc3nc(C)c(C(=O)Nc4ccc(C)cc4C)c(-c4ccco4)c3c2N)cc1 | . | . | . | . | -1% | .
CCc1ccc(CNC(=O)C2CCN(C(=O)N3CC(CC)Oc4ccc(C)cc43)CC2)cc1 (stereo not given) | . | . | . | . | 24% | .
COc1ccc(Cn2c(CNS(=O)(=O)c3ccc(Cl)s3)nc3cccnc32)cc1 | . | . | . | . | 3% | .
COc1ccc(-c2cn3c(n2)sc2cc(C(=O)Nc4cccc(SC)c4)ccc23)cc1 | . | . | . | . | -4% | .
CCCOc1ccc(-c2nc(-c3ccc(N)cc3)cs2)cc1 | 0% | 13µM* | 22% | . | -2% | 4
CCOc1ccc(NC(=O)Cn2cc(C(=O)c3ccc(C)c(C)c3)c(=O)c3cc4c(cc32)OCCO4)cc1 | . | . | . | . | 0% | .
COC(=O)c1n[nH]n(-c2ccccc2)c1=O | . | . | . | . | 1% | .
Cc1ccc(S(=O)(=O)Nc2ccc3nc(-c4cccn4C)[nH]c3c2)cc1 | -5% | 1.6µM* | -28% | -24% | 1% | -34 | Flu PR8 replic=8.5
CC1Cc2nc(SCC(=O)Nc3ccc4c(c3)OCO4)n(Cc3ccccc3)c(=O)c2S1 (stereo not given) | 14% | 11µM* | -27% | -2% | -8% | 31
